Measurements: the supplement of paper PMC10849652
Of roughly 8,800 targets only a part is listed; those with a hit were picked by preference. About 0.5% of all pairs of compound and target were hits.

Columns and labels:
Experiment in all cases: log2 fold change, soluble protein after heating vs DMSO (PISA); higher = thermal stabilisation; K562 lysate, 10 uM; active = over 0.2 and 3.5 SD of the protein, either way, in both replicates (recomputed)
[1] = compound: NCC(=O)Nc1ccc(-n2nc(C(F)(F)F)cc2-c2ccc3c(ccc4ccccc43)c2)cc1
Outline: (§1)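 A 30 min treatment with 10 μM compound was applied to crude K562 extract at 1 mg/mL protein in PBS pH 7.4 with 1 mM MgCl2. Heating for 3 min spanned 48°C-58°C, after which aliquots were pooled, adjusted to 0.5% NP-40 at 4°C and spun at 21,000xg for 90 min. TMTpro 16plex LC-MS/MS of the supernatant, with channel sums equalised, gave values recorded as log-two fold change in thermal stability against solvent controls, from duplicates.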

[2] = compound: O=C(CCCCCCC(=O)Nc1ccccc1)NO [vorinostat]
Outline: as §1

[3] = compound: O=C(O)c1ccc2c(c1)nc(Nc1cccc(Cl)c1)c1ccncc12 [silmitasertib]
Outline: as §1

[4] = compound: O=C1NC(=O)C(c2cnc3ccccn23)=C1c1cn2c3c(cc(F)cc13)CN(C(=O)N1CCCCC1)CC2
Outline: as §1

[5] = compound: c1cn2cc(-c3ccc4cn[nH]c4c3)nc(Nc3ccc(N4CCOCC4)cc3)c2n1 [entospletinib]
Outline: as §1

Measured: log2 fold change

GRK2 (UniProt P25098)
active: [2] -0.225
inactive: [1] -0.055 | [3] 0.066 | [4] -0.026 | [5] -0.006

HNRNPD isoform 3 (UniProt Q14103)
UniProt Q14103, sequence (Q14103 whole entry, looked up): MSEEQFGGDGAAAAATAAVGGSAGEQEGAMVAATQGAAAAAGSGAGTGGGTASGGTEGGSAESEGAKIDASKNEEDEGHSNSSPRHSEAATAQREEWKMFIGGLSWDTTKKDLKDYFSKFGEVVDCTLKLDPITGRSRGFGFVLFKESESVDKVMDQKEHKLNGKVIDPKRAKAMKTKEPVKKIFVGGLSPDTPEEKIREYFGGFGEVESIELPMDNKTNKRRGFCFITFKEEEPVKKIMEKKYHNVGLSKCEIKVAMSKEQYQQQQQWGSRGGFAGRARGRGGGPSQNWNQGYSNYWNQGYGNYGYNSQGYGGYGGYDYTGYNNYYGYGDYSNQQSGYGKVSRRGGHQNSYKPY
inactive: [1] 0.074 | [2] 0.078 | [3] 0.005 | [4] 0.09 | [5] 0

ILRUN (UniProt Q9H6K1)
UniProt Q9H6K1, sequence (Q9H6K1 whole entry, looked up): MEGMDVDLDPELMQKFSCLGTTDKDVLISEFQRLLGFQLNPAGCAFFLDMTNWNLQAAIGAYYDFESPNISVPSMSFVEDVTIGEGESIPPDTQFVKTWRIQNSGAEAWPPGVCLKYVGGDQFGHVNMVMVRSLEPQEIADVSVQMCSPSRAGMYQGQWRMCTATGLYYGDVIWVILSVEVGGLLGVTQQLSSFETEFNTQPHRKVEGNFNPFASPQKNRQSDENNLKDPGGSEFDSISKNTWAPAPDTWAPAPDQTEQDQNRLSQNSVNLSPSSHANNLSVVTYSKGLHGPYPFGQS
inactive: [1] 0.002 | [2] -0.047 | [3] 0.001 | [4] -0.01 | [5] -0.013

HNRNPUL2 (UniProt Q1KMD3)
inactive: [1] 0.029 | [2] -0.017 | [3] 0.022 | [4] -0.023 | [5] -0.032

INTS10 (UniProt Q9NVR2)
inactive: [1] 0.027 | [3] 0.047 | [4] 0.002 | [5] 0.006
active: [2] -0.438

GLUL (UniProt P15104)
inactive: [1] 0.008 | [2] 0.13 | [3] 0.006 | [4] -0.096 | [5] 0.116

HADHA (UniProt P40939)
inactive: [1] 0.052 | [2] -0.159 | [3] -0.026 | [4] 0.302 | [5] 0.027

HARS (UniProt P12081)
inactive: [1] -0.031 | [2] -0.003 | [3] 0.02 | [4] -0.054 | [5] 0.001

ICAM2 (UniProt P13598)
inactive: [1] -0.016 | [2] 0.148 | [3] -0.029 | [4] -0.021 | [5] -0.018

HIST2H2BC (UniProt Q6DN03)
UniProt Q6DN03, sequence (Q6DN03 whole entry, looked up): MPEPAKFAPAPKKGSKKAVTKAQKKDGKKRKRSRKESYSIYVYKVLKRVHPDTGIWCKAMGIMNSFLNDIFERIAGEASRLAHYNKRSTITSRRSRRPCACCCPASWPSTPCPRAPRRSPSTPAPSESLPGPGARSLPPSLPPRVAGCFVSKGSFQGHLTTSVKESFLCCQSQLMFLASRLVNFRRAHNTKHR
inactive: [1] 0.018 | [2] 0.133 | [3] -0.098 | [4] -0.019 | [5] -0.062

HMBOX1 isoform 5 (UniProt Q6NT76)
UniProt Q6NT76, sequence (Q6NT76 whole entry, looked up): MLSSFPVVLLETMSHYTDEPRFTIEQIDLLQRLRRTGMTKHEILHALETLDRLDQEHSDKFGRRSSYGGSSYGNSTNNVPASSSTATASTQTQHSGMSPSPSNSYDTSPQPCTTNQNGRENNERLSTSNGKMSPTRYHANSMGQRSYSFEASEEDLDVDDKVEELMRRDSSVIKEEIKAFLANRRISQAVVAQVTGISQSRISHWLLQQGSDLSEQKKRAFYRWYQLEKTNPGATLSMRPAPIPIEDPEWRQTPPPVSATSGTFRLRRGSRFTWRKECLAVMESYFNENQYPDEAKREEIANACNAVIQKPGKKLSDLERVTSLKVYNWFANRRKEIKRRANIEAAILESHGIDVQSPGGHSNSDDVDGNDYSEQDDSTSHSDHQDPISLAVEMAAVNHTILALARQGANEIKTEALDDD
inactive: [1] 0.004 | [2] 0.093 | [3] 0.025 | [4] 0.02 | [5] -0.063

GIT1 (UniProt Q9Y2X7)
UniProt Q9Y2X7, sequence (Q9Y2X7 whole entry, looked up): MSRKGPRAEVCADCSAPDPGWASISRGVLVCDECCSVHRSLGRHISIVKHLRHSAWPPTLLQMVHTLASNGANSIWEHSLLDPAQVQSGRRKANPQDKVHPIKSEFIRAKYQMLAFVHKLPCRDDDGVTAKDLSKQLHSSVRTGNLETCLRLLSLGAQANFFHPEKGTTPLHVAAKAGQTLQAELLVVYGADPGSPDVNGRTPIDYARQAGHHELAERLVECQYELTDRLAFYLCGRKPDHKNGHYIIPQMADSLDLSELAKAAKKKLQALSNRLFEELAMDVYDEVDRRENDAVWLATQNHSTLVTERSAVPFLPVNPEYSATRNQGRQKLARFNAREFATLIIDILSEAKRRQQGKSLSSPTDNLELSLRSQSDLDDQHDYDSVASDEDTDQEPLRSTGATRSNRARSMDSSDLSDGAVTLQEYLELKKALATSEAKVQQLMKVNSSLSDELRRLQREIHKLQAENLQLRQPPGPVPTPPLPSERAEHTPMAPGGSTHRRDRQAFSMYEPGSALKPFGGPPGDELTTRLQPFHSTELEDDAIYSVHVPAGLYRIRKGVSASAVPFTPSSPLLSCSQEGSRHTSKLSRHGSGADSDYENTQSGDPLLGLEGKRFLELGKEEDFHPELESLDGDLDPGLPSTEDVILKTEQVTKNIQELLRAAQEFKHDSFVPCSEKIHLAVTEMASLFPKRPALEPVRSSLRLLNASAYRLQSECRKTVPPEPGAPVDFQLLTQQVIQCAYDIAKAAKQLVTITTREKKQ
active: [2] -0.32
inactive: [1] -0.043 | [3] 0.009 | [4] 0.006 | [5] -0.005

KHK isoform 2 (UniProt P50053)
UniProt P50053, sequence (P50053 whole entry, looked up): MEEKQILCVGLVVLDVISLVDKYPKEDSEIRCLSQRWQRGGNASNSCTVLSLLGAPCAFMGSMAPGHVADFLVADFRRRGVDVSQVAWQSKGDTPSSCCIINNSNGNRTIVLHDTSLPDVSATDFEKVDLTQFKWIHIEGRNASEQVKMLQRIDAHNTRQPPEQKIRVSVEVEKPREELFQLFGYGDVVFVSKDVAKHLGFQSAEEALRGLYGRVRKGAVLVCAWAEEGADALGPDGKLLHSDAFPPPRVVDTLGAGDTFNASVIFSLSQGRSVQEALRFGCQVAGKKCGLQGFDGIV
inactive: [1] 0.035 | [2] 0.045 | [3] 0.018 | [4] -0.053 | [5] 0.033

ISY1 isoform 1 (UniProt Q9ULR0)
inactive: [1] -0.163 | [2] 0.05 | [3] 0.032 | [4] -0.01 | [5] -0.02

GNB1 (UniProt P62873)
inactive: [1] 0.026 | [2] 0.064 | [3] 0.041 | [4] -0.037 | [5] 0.054

HK2 (UniProt P52789)
UniProt P52789, sequence (P52789 whole entry, looked up): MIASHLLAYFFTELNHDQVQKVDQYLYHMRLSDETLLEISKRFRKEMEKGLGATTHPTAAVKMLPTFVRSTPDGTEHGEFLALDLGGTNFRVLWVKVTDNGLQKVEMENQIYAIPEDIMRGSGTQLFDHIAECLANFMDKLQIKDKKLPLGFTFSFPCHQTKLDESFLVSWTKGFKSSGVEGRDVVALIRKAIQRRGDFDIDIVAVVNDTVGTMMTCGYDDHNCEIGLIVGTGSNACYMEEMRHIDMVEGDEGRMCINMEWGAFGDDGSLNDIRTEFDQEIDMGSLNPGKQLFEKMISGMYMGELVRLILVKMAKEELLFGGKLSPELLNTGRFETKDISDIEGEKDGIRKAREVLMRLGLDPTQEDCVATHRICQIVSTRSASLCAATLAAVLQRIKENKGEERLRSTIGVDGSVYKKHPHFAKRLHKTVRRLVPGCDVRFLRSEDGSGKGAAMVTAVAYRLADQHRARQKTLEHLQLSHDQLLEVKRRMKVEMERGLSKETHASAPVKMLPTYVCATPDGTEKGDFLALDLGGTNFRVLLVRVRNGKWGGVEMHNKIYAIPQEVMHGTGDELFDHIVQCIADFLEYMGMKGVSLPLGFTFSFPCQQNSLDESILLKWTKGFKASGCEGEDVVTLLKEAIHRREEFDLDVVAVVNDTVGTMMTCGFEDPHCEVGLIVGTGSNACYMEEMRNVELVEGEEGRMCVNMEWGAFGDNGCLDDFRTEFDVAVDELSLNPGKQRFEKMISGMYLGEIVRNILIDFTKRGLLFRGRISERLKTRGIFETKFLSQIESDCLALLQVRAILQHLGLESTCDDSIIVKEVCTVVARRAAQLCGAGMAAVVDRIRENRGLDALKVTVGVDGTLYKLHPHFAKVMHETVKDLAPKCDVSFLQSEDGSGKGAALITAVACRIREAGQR
inactive: [1] -0.018 | [3] 0.038 | [4] 0.007 | [5] 0.022
active: [2] -0.443

IRAK1 (UniProt P51617)
UniProt P51617, sequence (P51617 whole entry, looked up): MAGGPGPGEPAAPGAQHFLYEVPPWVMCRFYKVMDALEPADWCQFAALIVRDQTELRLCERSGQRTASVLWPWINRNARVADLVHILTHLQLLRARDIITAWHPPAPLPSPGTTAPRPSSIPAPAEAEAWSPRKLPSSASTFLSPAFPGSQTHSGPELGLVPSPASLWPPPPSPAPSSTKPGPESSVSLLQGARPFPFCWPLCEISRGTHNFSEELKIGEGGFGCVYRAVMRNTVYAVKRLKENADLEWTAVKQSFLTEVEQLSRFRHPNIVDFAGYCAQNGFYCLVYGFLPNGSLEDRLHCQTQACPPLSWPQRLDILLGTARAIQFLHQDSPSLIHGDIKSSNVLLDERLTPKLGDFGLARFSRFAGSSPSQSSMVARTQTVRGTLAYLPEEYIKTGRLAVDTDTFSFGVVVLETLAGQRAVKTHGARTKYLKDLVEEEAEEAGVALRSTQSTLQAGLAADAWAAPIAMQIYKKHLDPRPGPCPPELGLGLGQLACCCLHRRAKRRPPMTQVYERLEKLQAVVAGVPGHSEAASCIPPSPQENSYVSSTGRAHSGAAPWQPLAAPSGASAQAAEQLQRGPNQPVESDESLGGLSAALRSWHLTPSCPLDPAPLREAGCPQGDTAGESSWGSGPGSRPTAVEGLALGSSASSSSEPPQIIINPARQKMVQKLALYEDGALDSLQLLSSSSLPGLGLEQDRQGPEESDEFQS
active: [2] -0.359
inactive: [1] -0.073 | [3] 0.205 | [4] -0.014 | [5] 0.232

HAUS3 (UniProt Q68CZ6)
inactive: [1] 0.007 | [3] -0.009 | [4] 0.004 | [5] 0.007
active: [2] -0.618

HLTF (UniProt Q14527)
UniProt Q14527, sequence (Q14527 whole entry, looked up): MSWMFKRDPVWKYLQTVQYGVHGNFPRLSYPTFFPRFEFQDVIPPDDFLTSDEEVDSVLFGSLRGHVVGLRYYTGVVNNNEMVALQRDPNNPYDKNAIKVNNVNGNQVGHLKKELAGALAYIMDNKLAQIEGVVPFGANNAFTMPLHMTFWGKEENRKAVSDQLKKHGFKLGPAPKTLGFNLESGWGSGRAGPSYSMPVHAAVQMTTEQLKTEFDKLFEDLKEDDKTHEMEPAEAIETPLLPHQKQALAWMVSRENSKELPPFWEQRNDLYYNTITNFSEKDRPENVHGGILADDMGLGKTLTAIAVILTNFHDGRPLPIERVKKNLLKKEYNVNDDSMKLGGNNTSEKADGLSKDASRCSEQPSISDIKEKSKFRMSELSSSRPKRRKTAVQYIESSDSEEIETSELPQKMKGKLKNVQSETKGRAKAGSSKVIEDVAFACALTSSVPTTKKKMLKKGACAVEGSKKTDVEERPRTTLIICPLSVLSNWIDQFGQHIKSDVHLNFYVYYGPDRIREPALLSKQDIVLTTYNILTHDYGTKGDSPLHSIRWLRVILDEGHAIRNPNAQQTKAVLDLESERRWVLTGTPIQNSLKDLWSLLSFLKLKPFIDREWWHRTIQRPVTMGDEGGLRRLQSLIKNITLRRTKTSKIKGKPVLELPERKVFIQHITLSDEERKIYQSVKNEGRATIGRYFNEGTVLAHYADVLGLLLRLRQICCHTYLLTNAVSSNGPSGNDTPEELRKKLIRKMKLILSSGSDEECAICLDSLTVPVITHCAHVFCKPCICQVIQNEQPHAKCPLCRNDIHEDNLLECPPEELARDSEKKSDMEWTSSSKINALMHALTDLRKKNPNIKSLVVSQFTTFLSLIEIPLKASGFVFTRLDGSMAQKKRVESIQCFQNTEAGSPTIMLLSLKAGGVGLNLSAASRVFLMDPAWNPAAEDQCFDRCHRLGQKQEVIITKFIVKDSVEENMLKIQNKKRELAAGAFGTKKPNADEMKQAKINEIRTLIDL
active: [2] -0.246
inactive: [1] 0.046 | [3] 0.101 | [4] -0.101 | [5] 0.017

HSPA8 (UniProt P11142)
inactive: [1] -0.008 | [2] 0.105 | [3] -0.009 | [4] -0.011 | [5] -0.002
